Test results reported in PubChem BioAssay (NCI).
The panel holds about 83,000 compounds, 20% with a hit somewhere; the sample as a whole holds those more often.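 For each line, cells grew in 96-well plates with the test compound present at a single concentration for 48 hours.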 Calls of active or inactive are those of the source. Rule for the calls: active = growth percent below 10; inactive = the rest.

How the values were obtained:
Assay in all cases: NCI-60 one-dose screen, 48 h (100 = growth as untreated, 0 = no growth, -100 = all killed)
Details in all cases: 10 µM unless noted
NCI-H23 lung = tested on: NCI-H23 lung
NCI-H226 lung = tested on: NCI-H226 lung
NCI-H322M lung = tested on: NCI-H322M lung
HOP-62 NSCLC = tested on: HOP-62 NSCLC
NCI-H460 lung = tested on: NCI-H460 lung
786-0 renal = tested on: 786-0 renal
MDA-MB-231 breast = tested on: MDA-MB-231 breast
SF-268 CNS = tested on: SF-268 CNS
M14 melanoma = tested on: M14 melanoma
PC-3 prostate = tested on: PC-3 prostate
UACC-62 melanoma = tested on: UACC-62 melanoma
SK-MEL-28 melanoma = tested on: SK-MEL-28 melanoma
SN12C renal = tested on: SN12C renal
UO-31 renal = tested on: UO-31 renal
OVCAR-5 ovarian = tested on: OVCAR-5 ovarian
NCI/ADR-RES ovarian = tested on: NCI/ADR-RES ovarian
MDA-MB-435 melanoma = tested on: MDA-MB-435 melanoma
SW-620 colon = tested on: SW-620 colon
HCT-116 colon = tested on: HCT-116 colon
KM12 colon = tested on: KM12 colon

SMILES	growth (NCI-H23 lung)	growth (NCI-H226 lung)	growth (NCI-H322M lung)	growth (HOP-62 NSCLC)	growth (NCI-H460 lung)	growth (786-0 renal)	growth (MDA-MB-231 breast)	growth (SF-268 CNS)	growth (M14 melanoma)	growth (PC-3 prostate)	growth (UACC-62 melanoma)	growth (SK-MEL-28 melanoma)	growth (SN12C renal)	growth (UO-31 renal)	growth (OVCAR-5 ovarian)	growth (NCI/ADR-RES ovarian)	growth (MDA-MB-435 melanoma)	growth (SW-620 colon)	growth (HCT-116 colon)	growth (KM12 colon)
Cc1cc(CCl)c(C)cc1CCl	55.4% (inactive)	83.3% (inactive)	15% (inactive)	15.3% (inactive)	4.86% (active)	36.9% (inactive)	108% (inactive)	41.9% (inactive)	45.1% (inactive)	66.9% (inactive)	60.6% (inactive)	77.7% (inactive)	30.9% (inactive)	33.9% (inactive)	141% (inactive)	62% (inactive)	76.5% (inactive)	59.9% (inactive)	50.9% (inactive)	-43.7% (active)
OC1(c2ccccc2F)c2ccccc2C2=NCCN21 (centres undefined)	86.7% (inactive)	84.8% (inactive)	97.2% (inactive)	84.9% (inactive)	118% (inactive)	96.6% (inactive)	109% (inactive)	116% (inactive)	107% (inactive)	95.6% (inactive)	96% (inactive)	109% (inactive)	101% (inactive)	84.2% (inactive)	98.6% (inactive)	86.6% (inactive)	110% (inactive)	96.8% (inactive)	93.3% (inactive)	105% (inactive)
Nc1ncnc2c1c(C(=O)NO)cn2C1OC(CO)C(O)C1O (centres undefined)	-4.58% (active)	13.6% (inactive)	3.28% (active)	5.73% (active)	-21.6% (active)	9.38% (active)	-6.16% (active)	-24.7% (active)	-53.8% (active)	-20.9% (active)	-86.1% (active)	-52.3% (active)	-31.9% (active)	-58.2% (active)	16.5% (inactive)	2.24% (active)	-72% (active)	-3.16% (active)	7.69% (active)	-29.9% (active)
Cc1cccc(N(C)c2cccc3c2C(=O)[Se]C3)c1C	31.2% (inactive)	36.6% (inactive)	72.8% (inactive)	18.8% (inactive)	62.8% (inactive)	78% (inactive)	53.6% (inactive)	52.4% (inactive)	26.7% (inactive)	66.7% (inactive)	64.6% (inactive)	75.6% (inactive)	84.8% (inactive)	23% (inactive)	25.5% (inactive)	13.6% (inactive)	78% (inactive)	67.1% (inactive)	3.47% (active)	14.6% (inactive)
COc1ccc(C(c2ccc(OC)cc2)C(Cl)(Cl)Cl)cc1	81.9% (inactive)	96.9% (inactive)	106% (inactive)	83.1% (inactive)	91.8% (inactive)	74.4% (inactive)	93% (inactive)	88.6% (inactive)	84.5% (inactive)	68.7% (inactive)	84.7% (inactive)	103% (inactive)	97.8% (inactive)	53.4% (inactive)	91.9% (inactive)	89.6% (inactive)	72.4% (inactive)	89.4% (inactive)	61.8% (inactive)	83.8% (inactive)
COc1cc(N(CCCl)CCCl)ccc1C=Nc1ccccc1C(=O)O	101% (inactive)	94.7% (inactive)	95.7% (inactive)	110% (inactive)	81.1% (inactive)	110% (inactive)	96.8% (inactive)	103% (inactive)	98.2% (inactive)	90.3% (inactive)	96.4% (inactive)	94.3% (inactive)	99.2% (inactive)	78.5% (inactive)	108% (inactive)	102% (inactive)	102% (inactive)	91.6% (inactive)	108% (inactive)	71.1% (inactive)
COc1cc(C2(C#N)CCN(C)CC2)cc(OC)c1OC	104% (inactive)	110% (inactive)	129% (inactive)	103% (inactive)	102% (inactive)	102% (inactive)	98.8% (inactive)	90.9% (inactive)	90.9% (inactive)	97.5% (inactive)	94.3% (inactive)	106% (inactive)	103% (inactive)	79.8% (inactive)	97.5% (inactive)	104% (inactive)	103% (inactive)	97.3% (inactive)	91.8% (inactive)	100% (inactive)
CCOC(=O)/C=C(\C)Nc1ccc(N/C(C)=C/C(=O)OCC)c2c1Oc1ccccc1O2	89.7% (inactive)	93.2% (inactive)	110% (inactive)	117% (inactive)	122% (inactive)	88.2% (inactive)	79% (inactive)	107% (inactive)	107% (inactive)	103% (inactive)	92.3% (inactive)	114% (inactive)	96.8% (inactive)		106% (inactive)	99.5% (inactive)	101% (inactive)	99.4% (inactive)	105% (inactive)	97.6% (inactive)
Nc1cccc2c1Oc1ccccc1O2	105% (inactive)	86.2% (inactive)	102% (inactive)	102% (inactive)	190% (inactive)	99.2% (inactive)	93.1% (inactive)	176% (inactive)	108% (inactive)	84.9% (inactive)	88.1% (inactive)	124% (inactive)	106% (inactive)	201% (inactive)	98.3% (inactive)	113% (inactive)	105% (inactive)	107% (inactive)	93.3% (inactive)	114% (inactive)
CCCCCCCCCCOc1ccc(C(=O)Oc2ccc(CSP3(=O)OCC4OC(n5ccc(=O)[nH]c5=O)C(F)C4OP(=O)(O)OCC4OC(n5cnc6c(N)ncnc65)C(F)C4O3)cc2)cc1 (centres undefined)	103% (inactive)	75.5% (inactive)	84.8% (inactive)	111% (inactive)	108% (inactive)	98.6% (inactive)	111% (inactive)	104% (inactive)	90.7% (inactive)	103% (inactive)	111% (inactive)	113% (inactive)	101% (inactive)	98.5% (inactive)	116% (inactive)	105% (inactive)	105% (inactive)	115% (inactive)	79.9% (inactive)	103% (inactive)
N#C[Se]CCN1C(=O)C2C(C1=O)[C@H]1C=C[C@@H]2S1 (some centres undefined)	-11.7% (active)	-54.6% (active)	-1.58% (active)	-63.3% (active)	2.86% (active)	-30.5% (active)	-40.5% (active)	-45.2% (active)	-13.6% (active)	5.36% (active)	18.9% (inactive)	-19.2% (active)	-18.8% (active)	-90.7% (active)	14.7% (inactive)	-10.7% (active)	-39.2% (active)	42.9% (inactive)	-35.4% (active)	15.2% (inactive)
CCOc1cc(/C=N\Nc2nnc(C)n2N)c(C)cc1N(CCCl)CCCl	-20.2% (active)	26.6% (inactive)	11.3% (inactive)	22.6% (inactive)	4.94% (active)	13.1% (inactive)	38.2% (inactive)	28.2% (inactive)	13.8% (inactive)	7.23% (active)	-1.59% (active)	37.4% (inactive)	17.3% (inactive)	-42.2% (active)	52.6% (inactive)	10.7% (inactive)	7.67% (active)	10.4% (inactive)	12% (inactive)	13.8% (inactive)
O=C(CCCN1CCC2(CC1)C(=O)NCN2c1ccc(F)cc1)c1ccc(F)cc1	98.2% (inactive)	78.4% (inactive)	90% (inactive)	95.9% (inactive)	96.8% (inactive)	101% (inactive)	98.1% (inactive)	112% (inactive)	97.3% (inactive)	101% (inactive)	90.5% (inactive)	118% (inactive)	98% (inactive)	83.6% (inactive)	91.3% (inactive)	97.9% (inactive)	109% (inactive)	106% (inactive)	88.6% (inactive)	108% (inactive)
COc1ccc(C(=O)c2ccc([As]=O)cc2)cc1 (centres undefined)	-43.4% (active)	-59.6% (active)	-94.1% (active)	-86.1% (active)	-62.5% (active)	-99.5% (active)	-71% (active)	-83.5% (active)	-84% (active)	-86.3% (active)	-82.1% (active)	-87.1% (active)	-52.8% (active)	-95% (active)	-84.2% (active)	-5.33% (active)	-80.9% (active)	-64.4% (active)	-83.3% (active)	-93.7% (active)
CN(C)P1(N(C)C)=NP(N(C)C)(N(C)C)=NP(N(C)C)(N(C)C)=N1	106% (inactive)	99.5% (inactive)	98.8% (inactive)	99% (inactive)	107% (inactive)	101% (inactive)	107% (inactive)	105% (inactive)	101% (inactive)	90% (inactive)	103% (inactive)	107% (inactive)	107% (inactive)	83.1% (inactive)	104% (inactive)	107% (inactive)	109% (inactive)	103% (inactive)	102% (inactive)	104% (inactive)
OC1(c2ccc(Cl)cc2Cl)c2ccccc2C2=NCCN21 (centres undefined)	88.5% (inactive)	71.3% (inactive)	98.6% (inactive)	78.7% (inactive)	105% (inactive)	87.9% (inactive)	85.2% (inactive)	103% (inactive)	102% (inactive)	79% (inactive)	94% (inactive)	111% (inactive)	92.4% (inactive)	82.1% (inactive)	94.4% (inactive)	96.3% (inactive)	98% (inactive)	92.7% (inactive)	78.8% (inactive)	101% (inactive)
